Measurements as given in PubChem BioAssay (EPA / NIEHS).
Results filed as inconclusive are left out. The source made the active and inactive calls. How the source made its calls: active means hit-call score of the fitted dose curve at least 0.9, where 1 is the maximum; inconclusive means response in the unintended direction; inactive means score below 0.9.

molecular target: human Endothelin Receptor Type A (ETA), EDNRA (gene 1909) (UniProt P25101); experiment: NVS_GPCR_hETA: NovaScreen (NVS) G Protein-Coupled Receptor Assay for human Endothelin Receptor Type A (ETA) (AID 2283265)
How it was run: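 Binding of radioligand to membrane protein extracted from SH-SY5Y cells was read by filtration and scintillation after 3 h. Compounds were screened at 25 uM in duplicate, with hits followed up in singleton concentration series to 50 uM.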

human Endothelin Receptor Type A (ETA), EDNRA (gene 1909), sequence (P25101 whole entry, looked up): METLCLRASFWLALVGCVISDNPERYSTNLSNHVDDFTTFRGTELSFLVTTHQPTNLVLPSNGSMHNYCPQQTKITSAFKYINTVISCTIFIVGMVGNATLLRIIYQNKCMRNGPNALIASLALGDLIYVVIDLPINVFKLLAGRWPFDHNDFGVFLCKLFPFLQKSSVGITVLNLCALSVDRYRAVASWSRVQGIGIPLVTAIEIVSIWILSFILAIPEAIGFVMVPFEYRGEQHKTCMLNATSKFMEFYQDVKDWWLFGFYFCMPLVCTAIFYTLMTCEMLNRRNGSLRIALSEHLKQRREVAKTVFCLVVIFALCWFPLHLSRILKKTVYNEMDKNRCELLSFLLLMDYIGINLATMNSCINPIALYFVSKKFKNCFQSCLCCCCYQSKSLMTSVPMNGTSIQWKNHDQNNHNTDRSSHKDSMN

Compound	AC50	outcome
CN(C)c1ccc(C(=C2C=CC(=[N+](C)C)C=C2)c2ccc(N(C)C)cc2)cc1	1.81 µM (active)	–
COc1cccc([C@H](O)C2CCN(CCc3ccc(F)cc3)CC2)c1OC	–	inactive
CCOC(=O)O[C@H](C)OC(=O)c1ccc2c(c1)cc(C(=O)NC1CCN(C(C)C)CC1)n2Cc1cc(-c2ccc(Cl)s2)on1	14.3 µM (active)	–

molecular target: human Endothelin Receptor Type B (ETB), EDNRB (gene 1910) (UniProt P24530); experiment: NVS_GPCR_hETB: NovaScreen (NVS) G Protein-Coupled Receptor Assay for human Endothelin Receptor Type B (ETB) (AID 2283267)
How it was run: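 Filter-based scintillation readout of radioligand displacement, 4 h, using membranes from human astrocytoma cells. Actives from a 25 uM duplicate screen were retested in concentration-response (top 50 uM) relative to DMSO baseline.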

human Endothelin Receptor Type B (ETB), EDNRB (gene 1910), sequence (P24530 whole entry, looked up): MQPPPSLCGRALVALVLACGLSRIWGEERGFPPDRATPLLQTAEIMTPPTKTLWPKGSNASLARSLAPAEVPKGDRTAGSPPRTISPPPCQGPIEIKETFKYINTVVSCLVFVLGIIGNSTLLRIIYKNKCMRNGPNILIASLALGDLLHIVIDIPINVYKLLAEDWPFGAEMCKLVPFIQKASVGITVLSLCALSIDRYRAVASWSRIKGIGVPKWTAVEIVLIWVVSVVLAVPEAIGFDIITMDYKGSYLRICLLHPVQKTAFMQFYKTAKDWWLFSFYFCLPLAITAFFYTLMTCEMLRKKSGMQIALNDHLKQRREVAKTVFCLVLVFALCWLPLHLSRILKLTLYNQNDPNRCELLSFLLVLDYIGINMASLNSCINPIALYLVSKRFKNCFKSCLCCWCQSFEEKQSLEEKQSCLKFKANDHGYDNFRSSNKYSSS

Compound	outcome
O=C(O)Cc1cc(I)c(Oc2ccc(O)c(I)c2)c(I)c1	inactive
O=C1c2ccccc2C(=O)N1CCc1noc(-c2ccc(CN3CCCCCC3)s2)n1	inactive
CN(C[C@@H](CC[N+]12CCC(C3CCCCC3)(CC1)CC2)c1ccc(Cl)c(Cl)c1)C(=O)c1cc(C(F)(F)F)cc(C(F)(F)F)c1	inactive
